Measured values: PubChem BioAssay (NCI)
Values joined by “and” are separate entries in the source; they are usually repeats but may differ in a detail not shown here. Equal entries are not always repeated. Compounds without any hit were thinned out: in the full panel of roughly 83,000, 20% have a hit.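 Note: values are percent growth. 100 is the growth of untreated cells, values between 100 and 0 indicate rising inhibition; between -100 and 0 indicates cell death.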 Active and inactive are the calls of the source. How the source made its calls: active means growth percent below 10; inactive means the rest.

Columns and labels:
Assay in all cases: NCI-60 one-dose screen, 48 h (100 = growth as untreated, 0 = no growth, -100 = all killed)
NCI-H23 lung = test system: NCI-H23 lung
NCI-H226 lung = test system: NCI-H226 lung
NCI-H322M lung = test system: NCI-H322M lung
HOP-62 NSCLC = test system: HOP-62 NSCLC
NCI-H460 lung = test system: NCI-H460 lung
NCI-H522 lung = test system: NCI-H522 lung
A549/ATCC NSCLC = test system: A549/ATCC NSCLC
786-0 renal = test system: 786-0 renal
COLO 205 colon = test system: COLO 205 colon
DU-145 prostate = test system: DU-145 prostate
K-562 leukemia = test system: K-562 leukemia
MALME-3M melanoma = test system: MALME-3M melanoma
MDA-MB-231 breast = test system: MDA-MB-231 breast
RXF 393 renal = test system: RXF 393 renal
SF-268 CNS = test system: SF-268 CNS
SF-295 CNS = test system: SF-295 CNS
SF-539 CNS = test system: SF-539 CNS
UACC-257 melanoma = test system: UACC-257 melanoma
M14 melanoma = test system: M14 melanoma
HOP-92 NSCLC = test system: HOP-92 NSCLC

Measured: growth

CC(C)(C)c1cc(NC(=O)Cc2ccc(-c3cnc4cc(-c5cnn(CCN6CCOCC6)c5)ccc4n3)cc2)no1
active: COLO 205 colon; 10 µM 9.61% | K-562 leukemia; 10 µM 2.41% | K-562 leukemia; 30 µM -1.34% | MALME-3M melanoma; 10 µM -5.96% | MALME-3M melanoma; 30 µM -9.19% | MDA-MB-231 breast; 10 µM 9.54% | RXF 393 renal; 10 µM unless noted -20.5% | SF-539 CNS; 10 µM -5.64% | SF-539 CNS; 30 µM -9.45%
inactive: NCI-H23 lung; 10 µM 26.4% | NCI-H23 lung; 30 µM 27.3% | NCI-H226 lung; 10 µM 10% | NCI-H226 lung; 30 µM 13.7% | NCI-H322M lung; 10 µM 24.9% | NCI-H322M lung; 30 µM 26.1% | HOP-62 NSCLC; 10 µM 17.1% | HOP-62 NSCLC; 30 µM 34.4% | NCI-H460 lung; 10 µM 11% | NCI-H460 lung; 30 µM 13% | NCI-H522 lung; 10 µM 20% | NCI-H522 lung; 30 µM 27% | A549/ATCC NSCLC; 10 µM 24.3% | A549/ATCC NSCLC; 30 µM 20.8% | 786-0 renal; 10 µM 18% | 786-0 renal; 30 µM 21.7% | COLO 205 colon; 30 µM 20.5% | DU-145 prostate; 10 µM 23.7% | DU-145 prostate; 30 µM 19.8% | MDA-MB-231 breast; 30 µM 14.9% | SF-268 CNS; 10 µM 19.9% | SF-268 CNS; 30 µM 24.7% | SF-295 CNS; 10 µM 21.4% | SF-295 CNS; 30 µM 15.4% | UACC-257 melanoma; 10 µM 27.1% | UACC-257 melanoma; 30 µM 31% | M14 melanoma; 10 µM unless noted 15%

CCc1ccccc1-n1c(N)c(C#N)c(-c2ccc(OC)c(OC)c2)c(C#N)c1=O
inactive: NCI-H23 lung; 10 µM 105% | NCI-H23 lung; 100 µM 29.3% | NCI-H226 lung; 10 µM 109% | HOP-62 NSCLC; 10 µM 95.2% | NCI-H460 lung; 10 µM 121% | NCI-H460 lung; 100 µM 30.1% | HOP-92 NSCLC; 10 µM 126% | NCI-H522 lung; 10 µM 105% | A549/ATCC NSCLC; 10 µM 106% | A549/ATCC NSCLC; 100 µM 79.9% | 786-0 renal; 10 µM 107% | COLO 205 colon; 10 µM 138% | COLO 205 colon; 100 µM 115% | DU-145 prostate; 10 µM 115% | DU-145 prostate; 100 µM 37.6% | K-562 leukemia; 10 µM 111% | K-562 leukemia; 100 µM 124% | MALME-3M melanoma; 10 µM 103% | MDA-MB-231 breast; 10 µM 105% | MDA-MB-231 breast; 100 µM 23.3% | RXF 393 renal; 10 µM 111% | SF-268 CNS; 10 µM 102% | SF-295 CNS; 10 µM 101% | SF-295 CNS; 100 µM 19.7% | SF-539 CNS; 10 µM 118% | UACC-257 melanoma; 10 µM 128% | UACC-257 melanoma; 100 µM 96.8% | M14 melanoma; 10 µM 112% | M14 melanoma; 100 µM 37.1%
active: NCI-H226 lung; 100 µM 8% | HOP-62 NSCLC; 100 µM -28.6% | HOP-92 NSCLC; 100 µM -34.6% | NCI-H522 lung; 100 µM -8.58% | 786-0 renal; 100 µM -9.15% | MALME-3M melanoma; 100 µM -31.2% | RXF 393 renal; 100 µM -21.6% | SF-268 CNS; 100 µM 0.0621% | SF-539 CNS; 100 µM -54.9%

CC(O)(CC(=O)CC(=O)c1ccccc1)c1ccccc1 (configuration not stated)
inactive: NCI-H23 lung; 10 µM unless noted 102% and 87.4% | NCI-H226 lung; 10 µM unless noted 93.9% and 86% | NCI-H322M lung; 10 µM unless noted 116% and 105% | HOP-62 NSCLC; 10 µM unless noted 106% and 99.2% | NCI-H460 lung; 10 µM unless noted 94.2% and 101% | HOP-92 NSCLC; 10 µM unless noted 100% and 94.7% | NCI-H522 lung; 10 µM unless noted 90.9% and 96.4% | A549/ATCC NSCLC; 10 µM unless noted 103% and 97.4% | 786-0 renal; 10 µM unless noted 101% and 106% | COLO 205 colon; 10 µM unless noted 127% | DU-145 prostate; 10 µM unless noted 143% and 102% | K-562 leukemia; 10 µM unless noted 91.2% | MALME-3M melanoma; 10 µM unless noted 113% and 96.5% | MDA-MB-231 breast; 10 µM unless noted 97.4% and 88.5% | RXF 393 renal; 10 µM unless noted 94.1% and 93.3% | SF-268 CNS; 10 µM unless noted 110% and 98.8% | SF-295 CNS; 10 µM unless noted 91.1% | SF-539 CNS; 10 µM unless noted 104% and 108% | UACC-257 melanoma; 10 µM unless noted 90.6% and 110% | M14 melanoma; 10 µM unless noted 96.1% and 96%

O=C(O)c1sccc1O
active: NCI-H522 lung; 100 µM -32.6% | K-562 leukemia; 100 µM 5.69% | M14 melanoma; 100 µM 7.02%
inactive: NCI-H23 lung; 10 µM 80.1% | NCI-H23 lung; 100 µM 37.2% | NCI-H226 lung; 10 µM 89.2% | NCI-H226 lung; 100 µM 74.1% | HOP-62 NSCLC; 10 µM 102% | HOP-62 NSCLC; 100 µM 34.1% | NCI-H460 lung; 10 µM 91.2% | NCI-H460 lung; 100 µM 30.1% | HOP-92 NSCLC; 10 µM 66.9% | HOP-92 NSCLC; 100 µM 26.9% | NCI-H522 lung; 10 µM 64.5% | A549/ATCC NSCLC; 10 µM 82.5% | A549/ATCC NSCLC; 100 µM 38.8% | 786-0 renal; 10 µM 99.1% | 786-0 renal; 100 µM 47.6% | COLO 205 colon; 10 µM 111% | COLO 205 colon; 100 µM 84.6% | DU-145 prostate; 10 µM 83.1% | DU-145 prostate; 100 µM 40.3% | K-562 leukemia; 10 µM 60.5% | MALME-3M melanoma; 10 µM 103% | MALME-3M melanoma; 100 µM 78.8% | MDA-MB-231 breast; 10 µM 40.8% | MDA-MB-231 breast; 100 µM 27.7% | RXF 393 renal; 10 µM 84.6% | RXF 393 renal; 100 µM 52.1% | SF-268 CNS; 10 µM 71.6% | SF-268 CNS; 100 µM 26% | SF-295 CNS; 10 µM 76.6% | SF-295 CNS; 100 µM 31.2% | SF-539 CNS; 10 µM 85.4% | SF-539 CNS; 100 µM 23.5% | UACC-257 melanoma; 10 µM 85.3% | UACC-257 melanoma; 100 µM 51.5% | M14 melanoma; 10 µM 85.5%

CC(=O)Oc1cc(C(=O)O)cc(OC(C)=O)c1OC(C)=O
inactive: NCI-H23 lung; 10 µM unless noted 103% and 97.3% | NCI-H226 lung; 10 µM unless noted 96.4% and 89.6% | NCI-H322M lung; 10 µM unless noted 116% and 102% | HOP-62 NSCLC; 10 µM unless noted 88.8% and 99% | NCI-H460 lung; 10 µM unless noted 113% and 108% | HOP-92 NSCLC; 10 µM unless noted 99.1% and 107% | NCI-H522 lung; 10 µM unless noted 100% and 93.4% | A549/ATCC NSCLC; 10 µM unless noted 103% and 90.1% | 786-0 renal; 10 µM unless noted 111% and 102% | COLO 205 colon; 10 µM unless noted 125% and 122% | DU-145 prostate; 10 µM unless noted 118% and 113% | K-562 leukemia; 10 µM unless noted 108% | MALME-3M melanoma; 10 µM unless noted 115% and 96.5% | MDA-MB-231 breast; 10 µM unless noted 94% and 97.3% | RXF 393 renal; 10 µM unless noted 99.5% and 122% | SF-268 CNS; 10 µM unless noted 107% and 102% | SF-295 CNS; 10 µM unless noted 107% and 102% | SF-539 CNS; 10 µM unless noted 121% and 104% | UACC-257 melanoma; 10 µM unless noted 95.3% and 90.7% | M14 melanoma; 10 µM unless noted 105% and 99%

CCOC(=O)Nc1nc2ccccc2[nH]1
101% (inactive) and 8.06% (active): SF-295 CNS; 10 µM unless noted
inactive: NCI-H23 lung; 10 µM unless noted 102% and 56.7% | NCI-H226 lung; 10 µM unless noted 104% and 71.9% | NCI-H322M lung; 10 µM unless noted 107% and 72.2% | HOP-62 NSCLC; 10 µM unless noted 106% and 53.4% | NCI-H460 lung; 10 µM unless noted 106% and 22.4% | HOP-92 NSCLC; 10 µM unless noted 104% and 62.5% | NCI-H522 lung; 10 µM unless noted 95.6% and 46.8% | A549/ATCC NSCLC; 10 µM unless noted 102% and 55.4% | 786-0 renal; 10 µM unless noted 98.5% and 39% | COLO 205 colon; 10 µM unless noted 119% and 37.7% | DU-145 prostate; 10 µM unless noted 121% and 38.4% | MALME-3M melanoma; 10 µM unless noted 101% and 52.5% | MDA-MB-231 breast; 10 µM unless noted 110% and 64% | RXF 393 renal; 10 µM unless noted 118% and 66.3% | SF-268 CNS; 10 µM unless noted 115% and 48.8% | SF-539 CNS; 10 µM unless noted 105% and 28.5% | UACC-257 melanoma; 10 µM unless noted 93.2% and 58% | M14 melanoma; 10 µM unless noted 105% and 22.4%
103% (inactive) and 7.77% (active): K-562 leukemia; 10 µM unless noted

O=[N+]([O-])c1ccccc1/C=N\Nc1ccccc1
inactive: NCI-H23 lung; 10 µM unless noted 75.3% and 88.1% | NCI-H226 lung; 10 µM unless noted 89.4% and 97.8% | NCI-H322M lung; 10 µM unless noted 86.5% and 78.3% | HOP-62 NSCLC; 10 µM unless noted 90% and 90.6% | NCI-H460 lung; 10 µM unless noted 91.2% and 97.4% | HOP-92 NSCLC; 10 µM unless noted 72.2% | NCI-H522 lung; 10 µM unless noted 68.2% and 62.3% | A549/ATCC NSCLC; 10 µM unless noted 81.4% and 81.6% | 786-0 renal; 10 µM unless noted 86.6% and 101% | COLO 205 colon; 10 µM unless noted 94.4% and 105% | DU-145 prostate; 10 µM unless noted 97.7% and 103% | K-562 leukemia; 10 µM unless noted 37.9% and 40.2% | MALME-3M melanoma; 10 µM unless noted 98.7% and 116% | MDA-MB-231 breast; 10 µM unless noted 74.1% and 65% | RXF 393 renal; 10 µM unless noted 110% and 105% | SF-268 CNS; 10 µM unless noted 78.5% and 89.5% | SF-295 CNS; 10 µM unless noted 102% and 76.9% | SF-539 CNS; 10 µM unless noted 88.1% and 106% | UACC-257 melanoma; 10 µM unless noted 94.3% and 103% | M14 melanoma; 10 µM unless noted 50.1% and 70.9%
